PubChem BioAssay AID633 (Emory University Molecular Libraries Screening Center, 2007)
Out of some 86,000 compounds screened, about 1,100 (1.3%) were called active.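 How the source made its calls: active means compounds whose percent inhibition of the receptor-coactivator binding signal exceeds about 50% in the single-dose screen (limit read from the data); inactive means the rest.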 The sample as a whole holds a higher share of actives than the screen did.

Target: Estrogen receptor beta (Homo sapiens) (UniProt Q92731)
Sequence (Q92731 whole entry, looked up, the tested form may be a part): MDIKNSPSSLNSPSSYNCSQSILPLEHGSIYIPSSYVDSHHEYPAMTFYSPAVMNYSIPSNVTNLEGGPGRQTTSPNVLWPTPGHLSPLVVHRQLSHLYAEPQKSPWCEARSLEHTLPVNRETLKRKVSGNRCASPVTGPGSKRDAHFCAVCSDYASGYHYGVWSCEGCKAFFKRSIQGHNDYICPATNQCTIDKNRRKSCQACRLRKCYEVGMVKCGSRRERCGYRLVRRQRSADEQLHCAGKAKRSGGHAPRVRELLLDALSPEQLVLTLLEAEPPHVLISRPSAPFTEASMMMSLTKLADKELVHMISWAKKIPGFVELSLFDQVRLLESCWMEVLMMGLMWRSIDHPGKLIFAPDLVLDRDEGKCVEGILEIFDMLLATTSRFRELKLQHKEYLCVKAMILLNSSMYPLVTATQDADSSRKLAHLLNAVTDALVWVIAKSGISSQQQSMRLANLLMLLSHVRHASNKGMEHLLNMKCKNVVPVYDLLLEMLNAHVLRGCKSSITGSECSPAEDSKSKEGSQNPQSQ
Test: blockers of coactivator peptide binding to ERβ – biochemical, TR-FRET, ERβ LBD, SRC-1 peptide, primary screen (AID 633);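 further: 0% = receptor plus peptide wells without compound and 100% = peptide-only wells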
Conditions: TR-FRET ER-beta LBD / SRC1-Cy5 peptide binding; at 25.6 µM; stronger effect = higher value; receptor agonist-loaded with 1 µM estradiol

inhibition, active:
CC(C)CCSc1ncnc2c1oc1nc3c(cc12)COC(C)(C)C3 54.5% [fluorescence artefact?]
Cc1ccc2[nH]c(=O)c(-c3nc4c(C)cccn4c3NCc3ccco3)cc2c1 56.9% [fluorescence artefact?]
O=C(COC(=O)CCC(=O)c1cccs1)NCc1ccco1 51.1% [fluorescence artefact?]
ON=C1/C(=N\O)CC2(C/C1=N/O)OCCO2 60.3%
Cc1ccc(Cc2cncc(O)c2)cc1S(=O)(=O)O 54.6%

inhibition, inactive:
O=C(NCc1cn2ccsc2n1)Nc1ccc(Cl)cc1 -3.46%
CCOc1ccccc1C(=O)NC1CC2CCCC(C1)N2Cc1ccccc1 (centres undefined) 5.21%
CC(Sc1nc2ccccc2c(=O)n1Cc1ccco1)C(=O)c1ccccc1 (centres undefined) -2.69%
CCN(CC)CCn1c2ccc(Cl)cc2c2nc(C)sc21 -0.33%
COC(=O)CSc1nc2c(c(C3CC=CCC3)c1C#N)CCC2 (centres undefined) -2.54%
CCCn1c(C(Cc2ccccc2)NC(=O)COC)nc2ccccc21 (centres undefined) 46.8%
O=C(CCCn1c(SCC(=O)c2ccccc2)nc2ccccc2c1=O)NCC1CCCO1 (centres undefined) -2.4%
CCOC(=O)c1ccccc1NS(=O)(=O)c1ccc(OC)cc1 -1.65%
CCOc1cc(N2CCOCC2)c(OCC)cc1NC(=O)COC(=O)[C@H](Cc1c[nH]c2ccccc12)NC(C)=O -5.51%
N#CCSc1nc2ccccc2c(=O)n1-c1ccccc1 8.58%
CCC(C(=O)NCc1ccc(OC)cc1)n1nc(C)n2c(cc3occc32)c1=O (centres undefined) -7.78%
Cn1nc(-c2ccccc2)c(CSc2cccc(Cl)c2)c1Cl -3.81%
Cc1noc(/C=C/c2ccco2)c1S(=O)(=O)N1CCC(C(=O)N2CCc3ccccc32)CC1 -6.43%
COC(=O)c1[nH]c2cccc(C)c2c1NC(=O)CN1CCCc2ccccc21 34.3%
COc1ccc(-c2n[nH]c(C)c2-c2ccc(OC)c(OC)c2)c(O)c1 3.54%
COCCOCCn1cnc2ccccc21 -1.14%
COc1ccc(C2C(C(C)=O)=C(O)C(=O)N2Cc2cccnc2)cc1 (centres undefined) -18.2%
CS(=O)(=O)N(CC(=O)NCc1ccco1)c1ccc2c(c1)OCO2 44.3%
Cc1nc2sc(C(c3ccco3)N3CCOCC3)c(O)n2n1 (centres undefined) -29.9%
